Data on 35 targets can be found in the supplement of paper PMC10849652.

The full data set covers some 7,900 targets. This sample favours those with a hit. About 0.6% of all pairs of compound and target were hits.

Sequence of UniProt Q96H55 (Q96H55 whole entry, looked up): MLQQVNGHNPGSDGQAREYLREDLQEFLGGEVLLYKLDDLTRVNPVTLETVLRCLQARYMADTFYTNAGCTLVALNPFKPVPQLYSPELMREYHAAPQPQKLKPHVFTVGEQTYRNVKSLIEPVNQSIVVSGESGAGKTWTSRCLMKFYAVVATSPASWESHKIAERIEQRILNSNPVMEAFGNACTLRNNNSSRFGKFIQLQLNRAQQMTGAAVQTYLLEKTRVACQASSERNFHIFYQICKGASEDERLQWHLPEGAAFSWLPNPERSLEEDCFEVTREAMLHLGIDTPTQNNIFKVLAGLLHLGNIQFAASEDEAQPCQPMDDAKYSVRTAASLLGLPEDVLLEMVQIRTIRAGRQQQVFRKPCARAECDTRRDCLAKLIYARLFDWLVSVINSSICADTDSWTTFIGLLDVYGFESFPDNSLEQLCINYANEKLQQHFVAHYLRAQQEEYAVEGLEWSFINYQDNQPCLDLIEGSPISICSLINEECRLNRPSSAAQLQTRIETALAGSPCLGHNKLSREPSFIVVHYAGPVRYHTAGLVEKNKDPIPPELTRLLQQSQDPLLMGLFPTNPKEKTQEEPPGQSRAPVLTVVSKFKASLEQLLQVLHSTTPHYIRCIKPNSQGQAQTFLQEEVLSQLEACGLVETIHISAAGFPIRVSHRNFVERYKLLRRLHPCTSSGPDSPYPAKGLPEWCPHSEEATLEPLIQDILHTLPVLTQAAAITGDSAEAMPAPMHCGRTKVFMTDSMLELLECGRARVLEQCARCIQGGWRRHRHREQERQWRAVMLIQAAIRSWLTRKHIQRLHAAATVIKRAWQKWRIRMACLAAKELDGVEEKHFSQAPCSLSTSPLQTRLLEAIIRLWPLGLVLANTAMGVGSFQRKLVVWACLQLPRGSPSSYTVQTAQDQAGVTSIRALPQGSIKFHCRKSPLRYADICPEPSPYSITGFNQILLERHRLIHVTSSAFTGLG
Sequence of UniProt P40261 (P40261 whole entry, looked up): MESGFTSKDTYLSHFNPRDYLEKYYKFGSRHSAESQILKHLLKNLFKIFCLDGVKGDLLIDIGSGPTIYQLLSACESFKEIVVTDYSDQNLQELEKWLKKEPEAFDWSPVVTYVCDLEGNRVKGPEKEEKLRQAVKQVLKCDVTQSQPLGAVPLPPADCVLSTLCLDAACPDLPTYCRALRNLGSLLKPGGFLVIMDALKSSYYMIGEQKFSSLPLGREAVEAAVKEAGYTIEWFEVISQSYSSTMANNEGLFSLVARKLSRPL
Sequence of UniProt P48645 (P48645 whole entry, looked up): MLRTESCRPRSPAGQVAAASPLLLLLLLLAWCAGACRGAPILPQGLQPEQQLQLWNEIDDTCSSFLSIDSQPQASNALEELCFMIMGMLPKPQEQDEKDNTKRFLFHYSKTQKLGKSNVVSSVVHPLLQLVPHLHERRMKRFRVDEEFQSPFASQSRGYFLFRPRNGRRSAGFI
Sequence of UniProt Q8N573 (Q8N573 whole entry, looked up): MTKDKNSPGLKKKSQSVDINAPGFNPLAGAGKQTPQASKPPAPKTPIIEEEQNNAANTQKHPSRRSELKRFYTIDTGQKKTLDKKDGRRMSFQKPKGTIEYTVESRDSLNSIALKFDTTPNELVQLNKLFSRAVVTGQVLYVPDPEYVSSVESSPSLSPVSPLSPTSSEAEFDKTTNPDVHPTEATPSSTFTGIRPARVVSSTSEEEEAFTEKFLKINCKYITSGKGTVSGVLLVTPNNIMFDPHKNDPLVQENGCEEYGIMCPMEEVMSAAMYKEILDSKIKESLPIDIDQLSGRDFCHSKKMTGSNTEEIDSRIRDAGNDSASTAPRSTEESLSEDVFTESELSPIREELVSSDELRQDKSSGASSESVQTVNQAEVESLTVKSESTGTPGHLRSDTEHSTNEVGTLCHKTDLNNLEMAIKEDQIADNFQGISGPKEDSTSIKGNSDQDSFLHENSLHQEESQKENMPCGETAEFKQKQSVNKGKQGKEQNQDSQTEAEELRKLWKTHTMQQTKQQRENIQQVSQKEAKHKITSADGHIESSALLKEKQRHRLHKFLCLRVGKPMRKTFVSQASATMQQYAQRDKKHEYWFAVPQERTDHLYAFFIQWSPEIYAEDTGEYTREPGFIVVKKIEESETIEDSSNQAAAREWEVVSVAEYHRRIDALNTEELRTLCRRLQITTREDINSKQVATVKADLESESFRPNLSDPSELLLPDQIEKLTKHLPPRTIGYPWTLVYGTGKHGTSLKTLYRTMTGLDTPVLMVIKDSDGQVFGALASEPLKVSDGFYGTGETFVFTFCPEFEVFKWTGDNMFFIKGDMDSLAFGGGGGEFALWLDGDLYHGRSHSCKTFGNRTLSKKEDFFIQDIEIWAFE
Sequence of UniProt Q9BVC4 (Q9BVC4 whole entry, looked up): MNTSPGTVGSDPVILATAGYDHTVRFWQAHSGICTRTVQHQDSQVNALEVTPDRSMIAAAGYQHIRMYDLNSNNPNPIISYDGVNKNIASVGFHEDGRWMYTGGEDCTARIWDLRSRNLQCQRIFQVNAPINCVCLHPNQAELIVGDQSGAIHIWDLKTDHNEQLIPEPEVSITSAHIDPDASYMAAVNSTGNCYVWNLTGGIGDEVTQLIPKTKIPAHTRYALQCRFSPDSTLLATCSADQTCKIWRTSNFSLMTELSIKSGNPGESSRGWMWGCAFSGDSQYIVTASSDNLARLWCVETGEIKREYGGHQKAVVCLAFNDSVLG
Sequence of UniProt O75438 (O75438 whole entry, looked up): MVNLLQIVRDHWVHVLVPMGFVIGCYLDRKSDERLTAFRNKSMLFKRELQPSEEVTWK
Sequence of UniProt Q8IXH7 (Q8IXH7 whole entry, looked up): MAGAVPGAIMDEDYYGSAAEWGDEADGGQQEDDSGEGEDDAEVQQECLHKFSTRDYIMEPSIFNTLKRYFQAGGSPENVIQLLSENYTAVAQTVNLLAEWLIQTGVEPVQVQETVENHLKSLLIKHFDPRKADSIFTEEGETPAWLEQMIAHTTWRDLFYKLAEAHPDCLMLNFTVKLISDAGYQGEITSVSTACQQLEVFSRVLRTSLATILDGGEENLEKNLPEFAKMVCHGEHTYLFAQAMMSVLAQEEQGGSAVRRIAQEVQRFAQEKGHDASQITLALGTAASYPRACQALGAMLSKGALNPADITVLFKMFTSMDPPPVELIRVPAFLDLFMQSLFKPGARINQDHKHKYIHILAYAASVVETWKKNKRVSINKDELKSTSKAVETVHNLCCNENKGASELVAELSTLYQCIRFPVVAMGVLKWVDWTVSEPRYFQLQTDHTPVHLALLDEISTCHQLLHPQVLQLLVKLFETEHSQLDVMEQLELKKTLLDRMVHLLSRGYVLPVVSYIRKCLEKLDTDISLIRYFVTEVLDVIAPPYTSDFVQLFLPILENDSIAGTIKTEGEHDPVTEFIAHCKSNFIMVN
Sequence of UniProt O75052 (O75052 whole entry, looked up): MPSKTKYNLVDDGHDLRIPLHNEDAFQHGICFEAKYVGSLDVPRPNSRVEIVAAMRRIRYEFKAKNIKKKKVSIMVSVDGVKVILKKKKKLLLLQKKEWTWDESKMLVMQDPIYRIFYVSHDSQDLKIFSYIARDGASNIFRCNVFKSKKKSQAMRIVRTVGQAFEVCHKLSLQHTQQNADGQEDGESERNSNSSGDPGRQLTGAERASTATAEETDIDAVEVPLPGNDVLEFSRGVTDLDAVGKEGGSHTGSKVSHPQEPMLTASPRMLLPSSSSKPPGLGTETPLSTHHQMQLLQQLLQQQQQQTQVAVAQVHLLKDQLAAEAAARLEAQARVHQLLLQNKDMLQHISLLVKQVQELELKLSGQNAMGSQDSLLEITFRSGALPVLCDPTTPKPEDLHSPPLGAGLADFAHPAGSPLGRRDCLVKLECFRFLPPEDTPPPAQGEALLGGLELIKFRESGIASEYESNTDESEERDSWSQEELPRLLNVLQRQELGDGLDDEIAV
Sequence of UniProt Q8N5F7 (Q8N5F7 whole entry, looked up): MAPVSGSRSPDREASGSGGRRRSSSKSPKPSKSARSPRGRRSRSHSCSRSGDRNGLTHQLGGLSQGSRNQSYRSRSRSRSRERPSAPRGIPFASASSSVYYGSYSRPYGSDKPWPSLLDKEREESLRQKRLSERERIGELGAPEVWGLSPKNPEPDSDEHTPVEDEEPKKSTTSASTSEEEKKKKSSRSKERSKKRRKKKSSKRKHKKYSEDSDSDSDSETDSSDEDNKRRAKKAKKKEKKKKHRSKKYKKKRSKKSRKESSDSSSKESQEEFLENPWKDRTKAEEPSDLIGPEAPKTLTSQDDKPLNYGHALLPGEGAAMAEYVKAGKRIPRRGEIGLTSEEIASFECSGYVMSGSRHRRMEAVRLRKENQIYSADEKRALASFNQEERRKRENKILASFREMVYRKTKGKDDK
Sequence of UniProt P53370 (P53370 whole entry, looked up): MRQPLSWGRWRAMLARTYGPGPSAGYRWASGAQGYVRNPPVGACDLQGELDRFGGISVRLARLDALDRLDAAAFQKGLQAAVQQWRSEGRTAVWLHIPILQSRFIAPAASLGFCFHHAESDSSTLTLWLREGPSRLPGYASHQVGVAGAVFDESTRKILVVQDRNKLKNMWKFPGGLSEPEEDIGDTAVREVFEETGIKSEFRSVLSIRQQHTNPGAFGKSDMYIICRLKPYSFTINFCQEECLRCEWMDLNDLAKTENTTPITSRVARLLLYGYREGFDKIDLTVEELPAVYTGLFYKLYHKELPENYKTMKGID
Sequence of UniProt P03891 (P03891 whole entry, looked up): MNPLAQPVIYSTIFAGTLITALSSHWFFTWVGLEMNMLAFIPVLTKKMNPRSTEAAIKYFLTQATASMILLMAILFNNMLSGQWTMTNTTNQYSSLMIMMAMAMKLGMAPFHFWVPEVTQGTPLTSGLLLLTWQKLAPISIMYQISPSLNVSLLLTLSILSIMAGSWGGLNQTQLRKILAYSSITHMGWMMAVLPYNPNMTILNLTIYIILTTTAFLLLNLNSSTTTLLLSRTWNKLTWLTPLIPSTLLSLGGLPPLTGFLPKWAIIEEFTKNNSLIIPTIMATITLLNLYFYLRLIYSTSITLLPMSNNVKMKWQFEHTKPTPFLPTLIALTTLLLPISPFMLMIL
Sequence of UniProt Q92686 (Q92686 whole entry, looked up): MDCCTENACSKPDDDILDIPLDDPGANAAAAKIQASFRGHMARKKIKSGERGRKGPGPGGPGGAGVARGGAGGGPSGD

Compound in the first assay: CCCCN(Cc1ccc(C(=O)NO)cc1)C(=O)Nc1ccccc1 [Nexturastat A]
Put plainly: log2 fold change, soluble protein after heating vs DMSO (PISA); higher = thermal stabilisation; K562 cells, 10 uM, 30 min; active = over 0.2 and 3.5 SD of the protein, either way, in both replicates (recomputed). The essentials: (§1)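 K562 cells at 2×10^6 cells/mL were treated for 30 min with 10 μM compound, and aliquots were heated for 3 min over 48°C-58°C before pooling. Extraction used PBS with 0.5% NP-40 at 4°C, and soluble protein was the supernatant after 21,000xg for 90 min, measured by TMTpro 16plex LC-MS/MS with channel sums equalised. Thermal stability values, relative to control samples and from duplicates, are log2 fold changes.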
With NMU (UniProt P48645), the log2 fold change was 0.283 (inactive).
Still for that read-out and setting: next, NOS1AP (UniProt O75052): -0.058 (inactive); NAGPA (UniProt Q9UK23): -0.131 (inactive); MSANTD2 (UniProt Q6P1R3): 0.239 (inactive).
With NDUFB1 (UniProt O75438), the log2 fold change is 0.027 (inactive).
On the same count and under the same terms, under NA (UniProt B2RBV5) stands 0.292 (inactive); under NKAP (UniProt Q8N5F7), 0.042 (inactive); under MORC2 (UniProt Q9Y6X9), -0.046 (inactive).
As for NNMT (UniProt P40261), the log2 fold change is -0.082 (inactive).
MLST8 (UniProt Q9BVC4): the log2 fold change was 0.001 (inactive).
Consider NUDT6 (UniProt P53370), for which the log2 fold change was -0.119 (inactive).
With OXR1 isoform 2 (UniProt Q8N573), the log2 fold change is 0 (inactive).
With MOB2 isoform 3 (UniProt Q70IA6), the log2 fold change was -0.149 (inactive).
For the target MLH1 (UniProt P40692), the log2 fold change was -0.014 (inactive).
Still for that read-out and setting: under OGFOD2 (UniProt Q6N063) stands 0.117 (inactive).
As for NA (UniProt J3KR12), the log2 fold change was -0.283 (inactive).
As to NELFCD (UniProt Q8IXH7), the log2 fold change was 0.094 (inactive).
As for NA, A0A494C071, the log2 fold change is -0.081 (inactive).
On the same count and under the same terms, under NRGN (UniProt Q92686) stands 0.143 (inactive); under MYO19 (UniProt Q96H55), 0.382 (inactive).

Compound in the next assay: CCCS(=O)(=O)Nc1ccc(F)c(C(=O)c2c[nH]c3ncc(-c4ccc(Cl)cc4)cc23)c1F [vemurafenib]
The assay is described as above. An outline of the steps:
as §1
NPC1L1 (UniProt Q9UHC9): the log2 fold change was -0.213 (inactive).
Regarding NMU (UniProt P48645), the log2 fold change was 0.067 (inactive).
The same measure, in the same setting: under NOS1AP (UniProt O75052) stands -0.335 (inactive).
Still for that read-out and setting: next, MSANTD2 (UniProt Q6P1R3): -0.062 (inactive); NDUFB1 (UniProt O75438): -0.001 (inactive).
On the same count and under the same terms, under MRM2 (UniProt Q9UI43) stands 0.047 (inactive); under MITF (UniProt O75030), 0.016 (inactive); under NKAP (UniProt Q8N5F7), 0.073 (inactive).
Regarding MOB3B (UniProt Q86TA1), the log2 fold change is 0.137 (inactive).
On the same count and under the same terms, next, NDUFA7 (UniProt M0R0N0): -0.195 (inactive); NNMT (UniProt P40261): 0.011 (inactive); MT-ND2 (UniProt P03891): 0.065 (inactive).
MLST8 (UniProt Q9BVC4): the log2 fold change is 0.009 (inactive).
On to NUDT6 (UniProt P53370), for which the log2 fold change is 0.002 (inactive).
On to OXR1 isoform 2 (UniProt Q8N573), for which the log2 fold change was 0.126 (inactive).
Same read-out and setting: next, MYH16 (UniProt Q9H6N6): 0.155 (inactive); OGFOD2 (UniProt Q6N063): 0.001 (inactive); MMADHC (UniProt Q9H3L0): 0.067 (inactive).
As for NELFCD (UniProt Q8IXH7), the log2 fold change is 0.15 (inactive).
On the same count and under the same terms, under NIPSNAP3B (UniProt Q9BS92) stands 0.065 (inactive).
On to NAP1L1 (UniProt B7Z9C2), for which the log2 fold change was -0.304 (inactive).
Still for that read-out and setting: next, NA, A0A494C071: -0.142 (inactive).
On the same count and under the same terms, under MYO19 (UniProt Q96H55) stands -0.082 (inactive).

Compound in another assay: CCCS(=O)(=O)Nc1ccc(F)c(C(=O)c2c[nH]c3ncc(Cl)cc23)c1F
The assay is described as above. An outline of the steps: as §1
With NPC1L1 (UniProt Q9UHC9), the log2 fold change is -0.109 (inactive).
As for NMU (UniProt P48645), the log2 fold change is -0.127 (inactive).
Same read-out and setting: under NKTR (UniProt P30414) stands -0.4 (inactive).
Consider OVCA2 (UniProt Q8WZ82), for which the log2 fold change is -0.048 (inactive).
Still for that read-out and setting: next, NOS1AP (UniProt O75052): -0.161 (inactive); NAGPA (UniProt Q9UK23): -0.067 (inactive); NDUFB1 (UniProt O75438): 0.065 (inactive).
Still for that read-out and setting: under NA (UniProt B2RBV5) stands 0.005 (inactive); under NEU3 isoform 2 (UniProt Q9UQ49), 0.133 (inactive); under MRM2 (UniProt Q9UI43), -0.078 (inactive).
With NKAP (UniProt Q8N5F7), the log2 fold change was 0.046 (inactive).
Same read-out and setting: under MORC2 (UniProt Q9Y6X9) stands 0.208 (inactive); under MOB3B (UniProt Q86TA1), -0.272 (inactive); under NNMT (UniProt P40261), -0.001 (inactive).
The same measure, in the same setting: under MT-ND2 (UniProt P03891) stands 0.198 (inactive).
On the same count and under the same terms, next, OSBPL2 (UniProt Q9H1P3): 0 (inactive); MLST8 (UniProt Q9BVC4): 0.031 (inactive).
As to NUDT6 (UniProt P53370), the log2 fold change is -0.037 (inactive).
On to MXRA7 isoform 3 (UniProt P84157), for which the log2 fold change was 0.193 (inactive).
The same measure, in the same setting: under OXR1 isoform 2 (UniProt Q8N573) stands 0.027 (inactive).
The same measure, in the same setting: under MYH16 (UniProt Q9H6N6) stands 0.216 (inactive); under MOB2 isoform 3 (UniProt Q70IA6), 0.018 (inactive).
On the same count and under the same terms, next, MLH1 (UniProt P40692): 0.276 (inactive).
With MMADHC (UniProt Q9H3L0), the log2 fold change was -0.057 (inactive).
Regarding NELFCD (UniProt Q8IXH7), the log2 fold change was 0.051 (inactive).
Same read-out and setting: under NIPSNAP3B (UniProt Q9BS92) stands 0.016 (inactive); under NRGN (UniProt Q92686), 0.032 (inactive).
The same measure, in the same setting: next, MYO19 (UniProt Q96H55): 0.554 (active).
